Compounds with a hit are over-represented: about 3% of the library has one in this group of screens.
VDR inh – blocks the human vitamin D receptor. P11473. VDR-SRC2-3 peptide fluorescence polarization, 2 h. Potency, µM, hits mostly inhibitors. 0.93% of 400,000 active
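VDR–SRC2-3 interaction, FP format. Cmpds 23 nl via pintool, brief spin, 2 h ambient incubation.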
PLK1 PBD inh – inhibitors of human PLK1 polo-box domain binding; 2.8% of 360,000 active; Potency, µM, usual class: inhibitors; Plk1 PBD binding of FITC phosphopeptide, fluorescence polarization; P53350; also: series mostly up to about 57 µM; nearly all actives have a fitted effect of over 65% in size
TSG101-PTAP inh – blocks PTAP/TSG101 interaction to inhibit HIV-1 budding; Q99816; Fluorescence polarization, FITC-PTAP peptide / Tsg101 binding; Potency, µM (highest dose often 115 µM), hits mostly inhibitors; 340,000 tested, under 10 active; AID 493005; active = well fitted inhibition curve with a large enough effect in the main read-out, with a control signal flat, not every such curve was filed as active; inconclusive = small, poorly fitted or top-dose-only effect, or effect the other way, or a change in a side signal; inactive = no such curve, though single readings can be large or run the other way
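Compounds were pin-transferred onto Tsg101 binding domain (10 uM final) in HEPES pH 7.5 buffer, then FITC-PTAP peptide was added at 50 nM final. After 20 min at RT, polarization reported peptide displacement across a qHTS concentration series.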
GCN5L2 inh – blocks human GCN5L2 histone acetyltransferase. Q92830. GCN5L2 HAT assay, ThioGlo1 CoA-SH fluorescence. Potency, µM (highest dose often 58.9 µM), actives largely listed as inhibitors. 0.21% of 390,000 active. AID 504327
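Compounds, pin-transferred from DMSO stocks, meet 20nM GCN5L2 for 15 min before the reaction begins with H3(1-25) peptide (75uM) and acetyl-CoA (70uM). Thiol-reactive ThioGlo1 reports CoA release over 20 min at room temperature.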
USP1 inh – blocks the human USP1/UAF1 deubiquitinase complex; O94782; recombinant USP1/UAF1, Ub-Rhodamine cleavage fluorescence; Potency, µM (doses to about 57.1 µM), usual class: inhibitors; 0.23% of 390,000 active; AID 743255; also: nearly all actives have a fitted effect of over 60% in size
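1 nM enzyme complex + cpd, 15 min RT; start with Ub-Rho 150nM final; kinetic fluorescence ex 480/em 540, 6 reads q60 s. Buffer 50mM HEPES pH 7.8, 0.5mM EDTA, 0.1 mg/ml BSA, 1mM TCEP, 0.01% Tween-20.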
A number is an active result; - = inactive; ? = inconclusive; . = not tested or not shown. Unless noted, calls follow the shape of the dose curve; as a rule, active = well fitted curve in the direction sought with a large enough effect; inconclusive = small, poorly fitted or top-dose-only effect, or another doubt; inactive = no such curve, though single readings can be large; an effect the other way counts as inactive or inconclusive.

SMILES | VDR inh | PLK1 PBD inh | TSG101-PTAP inh | GCN5L2 inh | USP1 inh
COc1ccc(/C=N\NC(=O)C2C(=O)NCC2c2ccccc2)cc1O (stereo unspecified) | ? | 2.99µM | - | - | -
O=C(/C=C/c1ccc([N+](=O)[O-])cc1)c1ccccc(=O)c1O | 25µM | - | - | . | -
COCCN(C(=S)Nc1ccc(OC)c(Cl)c1)C1CCN(C(C)C)CC1 | - | 13.4µM | - | - | -
Cc1ccc(S(=O)(=O)N(Cc2cc3ccc(C)cc3[nH]c2=O)c2ccccc2)cc1 | - | 34µM | - | - | -
CCOc1ccc(OCC)c(NC(=O)c2cc(S(=O)(=O)N3CCCC3)cn2C)c1 | - | . | . | - | -
O=C1N=C(N2CCCC2)S/C1=C\c1ccccc1 | ? | 29.9µM | - | - | -
CCC(=O)C1=C(c2ccc(F)cc2)N(C(=O)CC)n2c(nnc2C2CCCCC2)S1 | - | . | . | - | -
Cc1ccc(OCC(=O)O/N=C(\N)Cc2ccc(Cl)cc2)cc1 | - | 2.7µM | - | - | -
CCc1cnc2c(c1SCC(=O)NCc1ccccc1)c(=O)n(C)c(=O)n2C | - | . | . | - | -
CCOc1cc(-c2nnc(SCC(=O)NCc3ccccc3)nc2-c2ccc(OC)c(OCC)c2)ccc1OC | - | . | . | - | -
COc1cc(NC(=O)c2ccc3c(c2)OCO3)ccc1NC(=O)C(C)C | - | 30µM | - | - | -
COc1ccc(-c2noc(-c3cc(C(C)C)[nH]n3)n2)cc1 | - | . | . | - | -
Cc1ccc(C(=O)N2CCSC2=S)cc1 | - | ? | - | - | -
CC(C)N(Cc1ccccc1)C(=O)CN1C(=O)COc2ccc(S(=O)(=O)N3CCCCCC3)cc21 | - | ? | - | - | -
CCS(=O)(=O)N1N=C(c2cccc(NS(C)(=O)=O)c2)CC1c1ccc(C)cc1 (stereo unspecified) | - | - | ? | - | -
CC(=O)OCC1=C(C(=O)O)N2C(=O)C(NC(=O)CCn3nc(C)c(Cl)c3C)C2SC1 (stereo unspecified) | - | - | - | - | -
CC(Cc1ccccc1)NC(=O)/C=C/c1ccc([N+](=O)[O-])cc1 (stereo unspecified) | - | - | - | - | -
O=C(Nc1ccc(C(=O)N2CCN(c3ccccc3F)CC2)cc1)c1nsc2ccccc12 | - | . | . | - | -
CC(=O)/C=C(\C)Nc1ccc(-c2cnc(-c3ccccc3)o2)cc1 | - | - | - | 28µM | -
CN(C)CCNC(=O)C1CCN(c2ncnc3c2nc2n3CCCCC2)CC1 | - | . | . | - | -
CC(C)c1nc(=S)n(-c2ccccc2)[nH]1 | - | - | - | - | -
Cc1ccc(NC(=O)CCn2nc(-c3ccccc3)c3ccccc3c2=O)c(C)c1 | - | . | . | - | -
O=C(Nc1ccccc1)c1ccc2snnc2c1 | ? | 26.7µM | - | - | -
Cc1ccc(CNC(=O)Cn2cc(S(=O)(=O)Cc3ccccc3F)c3ccccc32)cc1 | - | . | . | - | -
COC(=O)c1cc(S(=O)(=O)N2CCCCCC2)c[nH]1 | - | - | - | - | -
SMILES | VDR inh | PLK1 PBD inh | TSG101-PTAP inh | GCN5L2 inh | USP1 inh
Oc1ccc(CN2CCCc3ccccc32)c2cccnc12 | 79.4µM | ? | - | - | -
COc1ccc(N2CC(NC(=O)c3ccc(S(=O)(=O)N4CCOCC4)cc3)CC2=O)cc1 (stereo unspecified) | - | . | . | - | -
Cc1c(C(=O)N2CCCCC2)c(S(=O)(=O)NCc2ccc(Cl)cc2)c(C)n1C | ? | 24µM | - | - | -
Cc1ccc(/C=c2\sc3nc(-c4ccco4)nn3c2=O)o1 | - | 9.5µM | - | - | -
CCOC(=O)c1cc(-c2ccccc2)sc1N | ? | 12µM | - | - | -
O=C(CSc1ccc(Cl)cc1)N1CCCC1 | ? | 24µM | - | - | -
O=C(O)c1ccc(-c2ncc[nH]2)cc1 | 45µM | ? | - | - | -
COCCN1C(=O)N[C@@H](c2cccc(C(F)(F)F)c2)C(C(=O)OC)=C1C | ? | 30µM | - | . | -
CCOc1c(Cl)cc(CNc2ccc(N3CCCC3)cc2)cc1OC | 14.1µM | ? | - | - | -
CC(C)CNC(=O)C(=O)NCCCN1CCOCC1 | - | 21µM | - | - | -
O=C1C(Nc2ccccc2)=CC(=O)c2ncccc21 | ? | . | . | - | .
COc1cccc(Nc2ncc3nc(C)c(=O)n(C4CC4)c3n2)c1 | - | . | . | - | .
Cc1ccc(CNC(=O)CO/N=C/c2ccc3c(c2)OCO3)cc1 | - | 27µM | - | - | -
